Screening results: PubChem, several laboratories
Cl transport mod – KCC2 (human) Cl- transport modulation; B-score of Tl+ flux slope (higher = more flux/activation; lower = inhibition) at 10 µM; KCC2 cells, thallium flux FluoZin-2 fluorescence; AID 1456; hit rate 2.2% among 190,000;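 active = thallium flux slope and its plate-corrected score both differing from the plate sample mean at a set confidence after two filtering rounds, in either direction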;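 also: slope of fluorescence scaled to starting intensity during 10 to 20 s after thallium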
Target sequence (Q9H2X9 whole entry, looked up): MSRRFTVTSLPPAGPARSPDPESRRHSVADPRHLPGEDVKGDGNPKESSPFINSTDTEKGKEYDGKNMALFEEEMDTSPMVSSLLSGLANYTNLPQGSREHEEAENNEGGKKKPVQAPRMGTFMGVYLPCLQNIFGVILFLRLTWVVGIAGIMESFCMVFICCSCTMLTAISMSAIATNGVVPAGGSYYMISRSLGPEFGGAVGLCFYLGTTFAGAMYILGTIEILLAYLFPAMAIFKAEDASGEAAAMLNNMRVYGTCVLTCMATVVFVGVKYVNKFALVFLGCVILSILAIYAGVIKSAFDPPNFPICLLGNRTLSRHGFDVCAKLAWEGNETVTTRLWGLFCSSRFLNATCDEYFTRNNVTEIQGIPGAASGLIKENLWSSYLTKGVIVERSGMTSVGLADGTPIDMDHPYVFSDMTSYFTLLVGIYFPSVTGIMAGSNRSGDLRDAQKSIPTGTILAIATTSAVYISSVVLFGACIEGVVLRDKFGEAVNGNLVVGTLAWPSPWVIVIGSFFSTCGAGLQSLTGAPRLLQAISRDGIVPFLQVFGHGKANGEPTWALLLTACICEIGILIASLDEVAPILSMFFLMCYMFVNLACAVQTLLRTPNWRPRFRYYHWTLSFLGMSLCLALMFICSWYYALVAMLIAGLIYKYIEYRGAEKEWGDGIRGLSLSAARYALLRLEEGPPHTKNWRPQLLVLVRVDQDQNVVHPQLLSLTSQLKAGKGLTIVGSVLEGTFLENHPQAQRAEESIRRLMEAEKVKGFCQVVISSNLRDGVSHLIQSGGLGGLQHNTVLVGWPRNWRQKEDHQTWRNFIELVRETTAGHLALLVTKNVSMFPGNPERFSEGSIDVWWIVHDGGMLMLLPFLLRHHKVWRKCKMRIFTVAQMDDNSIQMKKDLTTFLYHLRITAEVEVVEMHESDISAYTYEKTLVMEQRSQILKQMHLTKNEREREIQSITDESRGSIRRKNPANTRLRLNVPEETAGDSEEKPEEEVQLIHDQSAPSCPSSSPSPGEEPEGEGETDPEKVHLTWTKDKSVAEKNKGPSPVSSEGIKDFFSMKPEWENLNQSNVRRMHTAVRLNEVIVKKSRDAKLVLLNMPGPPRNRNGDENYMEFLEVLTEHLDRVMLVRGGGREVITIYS
m-calpain inh – blocks pig calpain II enzyme activity; hit rate 0.37% among 220,000; purified calpain II, fluorogenic peptide substrate, 30 min; inhibition, % at 16 µM; AID 1236;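 active = inhibition above about 50%, limit read from the data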
ROMK primary – human ROMK K+ channel modulation, primary screen; P48048; AID 1918; Tet-inducible ROMK, thallium flux fluorescence; actives lie on both sides; B-score at 10 µM; hit rate 2% among 130,000;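 active = signal ratio slope over the read window, or its plate-corrected B-score, at least 3 SD from the plate mean, either direction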;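 also: B-score of the F/F0 ratio slope over 7 to 12 s after thallium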
WT yeast gro inh – growth inhibition of WT yeast, mitochondrial fusion screen. inhibition, % at 10 µM. AID 1362. hit rate 2.1% among 190,000. mitochondrial fusion phenotypic screen, WT strain; in the data active = inhibition above about 58%; tested in S. cerevisiae
L major viab – reduces viability of Leishmania major promastigotes; resazurin fluorescence viability; AID 1063; inhibition, % at 10 µM; hit rate 9% among 200,000; in the data active = inhibition above about 50%;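 also: promastigotes grown with compound for 44 hours at 28 °C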
KCC2 sec1 – KCC2 (human) modulation, secondary assay | hit rate 15% among 3,700 | HEK293-KCC2, thallium flux, FluoZin2 fluorescence; active compounds read high | normalised thallium flux (F/F0 slope) at 10 µM | shares compounds with Cl transport mod;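 active = thallium flux slope above the same plate's solvent-only control mean plus 3 SD; inconclusive = the two replicate wells disagree; inactive = no significant difference from solvent-only control wells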
KCC2 bumet counter – bumetanide-insensitive thallium flux in KCC2 cells with ouabain, counter-screen. HEK293-KCC2 + bumetanide/ouabain, thallium flux FluoZin2; active compounds read high. normalized thallium flux at 10 µM. hit rate 49% among 3,700. AID 1714. shares compounds with Cl transport mod;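 active = thallium entry rate above the same plate's blocked-transporter control wells by more than 3 SD; inconclusive = the two repeat wells disagree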;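 also: raw slope of fluorescence over initial fluorescence between 10 and 20 s after thallium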
KCC2 sec2 – KCC2 (human) modulation, second secondary assay | normalized thallium flux at 10 µM | HEK293-KCC2, thallium flux FluoZin2 fluorescence; actives lie on both sides; F/F0 rise rate, 10–20 s post-thallium | shares compounds with Cl transport mod | hit rate 23% among 3,700;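 active = thallium flux slope more than 3 SD above or below the plate's solvent-only control mean, mostly below; inconclusive = the two repeat wells disagreed; inactive = no significant shift from solvent-only controls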;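 also: raw slope with 0.1% DMSO as baseline and bumetanide as block control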
HEK counter1 – parental HEK flux effect, counter-screen; shares compounds with Cl transport mod; HEK293 parental cells, thallium flux FluoZin2, ouabain; baseline-ratio fluorescence slope, 10–20 s after thallium; thallium flux rate (normalised fluorescence) at 10 µM; hit rate 46% among 3,700;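 active = thallium flux rate significantly above the same plate's solvent-only control wells, beyond their mean plus 3 SD; inconclusive = the two replicate wells gave conflicting results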
KCC2 ouabain – modulates human KCC2 on retest with ouabain | AID 1717 | HEK293-KCC2, thallium flux FluoZin2 fluorescence; bidirectional: low = inhibitor, high = activator | hit rate 48% among 3,700 | raw Tl+ flux slope (below DMSO = inhibition, above = activation) at 10 µM | shares compounds with Cl transport mod;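 active = thallium flux slope beyond 3 SD from same-plate DMSO control mean in most replicates, usually higher, sometimes lower; inconclusive = repeat tests gave conflicting results; inactive = no significant difference from controls in most replicates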;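 also: slope of initial-normalized fluorescence between seconds 10 and 20 after thallium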
HEK293 Tl flux2 – counter-screen for KCC2 modulators: effect in parental HEK293 cells; shares compounds with Cl transport mod; thallium flux FluoZin-2 fluorescence slope; thallium flux slope at 10 µM; hit rate 33% among 3,700; AID 1718;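 active = thallium flux slope above the same plate's solvent-control mean plus 3 SD in both duplicate wells; inconclusive = duplicate wells that disagreed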;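 also: run without ouabain in cells lacking the KCC2 cotransporter; slope of fluorescence scaled to its starting value between 10 and 20 s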
Active calls of the source: *; u = inconclusive; x = no result shown. Shown are actives, neighbours in structure and some others; about 12% of the full set was active somewhere.

SMILES	Cl transport mod	m-calpain inh	ROMK primary	WT yeast gro inh	L major viab	KCC2 sec1	KCC2 bumet counter	KCC2 sec2	HEK counter1	KCC2 ouabain	HEK293 Tl flux2
CNC(=O)CSc1nc(N)c2c3c(sc2n1)CCC3	-5.8*	-8	x	17	1	0.011	0.0065	0.034	0.0077	0.022	0.01
COc1ccc(NC(=O)Nc2ccccc2F)c([N+](=O)[O-])c1	0.35	6	0.5	6	5	x	x	x	x	x	x
CCc1n[nH]c(=S)n1/N=C/c1ccc(N(C)c2ccccc2)cc1	9.5*	40	-0.22	72*	29	0.0098	0.019*	0.032	0.029*	0.026*	0.012
CC(C)c1onc(C(=O)NCCc2ccccc2)c1[N+](=O)[O-]	-5.2*	-11	-0.032	6	-4	0.0053	0.005	0.025*	0.0078	u	0.01
Cc1cc(=O)[nH]c(SCC(=O)Nc2nnc(SCc3ccccc3)s2)n1	-4.8*	-13	0.93	-6	-4	0.0051	0.0046	0.025*	0.0048*	0.015*	0.0083*
CCc1ccc(-n2cc(-c3ccc([N+](=O)[O-])cc3)[nH]c2=S)cc1	3.7	11	0.13	-5	-8	x	x	x	x	x	x
Cc1ccc(-n2cc(CNCCN3CCOC3=O)c(-c3ccc(F)cc3)n2)cc1	-0.49	38	-0.52	17	19	x	x	x	x	x	x
CC(=O)Nc1ccc(C(=O)OCC(=O)NCc2ccc(Cl)cc2)cc1	0.38	29	x	1	-3	x	x	x	x	x	x
Cc1cc(C)c(OCC(=O)N(Cc2ccc(N(C)C)cc2)C2CCS(=O)(=O)C2)c(C)c1 (configuration not stated)	-1.1	0	x	x	x	x	x	x	x	x	x
CC(/C=N/n1c(COc2ccccc2)n[nH]c1=S)=C\c1ccco1	121*	21	x	x	x	0.015*	0.17*	0.034	0.055*	0.046*	0.014*
CSc1nc(N(C)CCO)c2sc3nc(-c4ccco4)c4c(c3c2n1)CCC4	0.47	-118	x	-1	-2	x	x	x	x	x	x
Cc1ccccc1-c1nc(CN2CCC(C(=O)NCCCN3CCCC3)CC2)c(C)o1	x	-19	x	4	3	x	x	x	x	x	x
O=C(NC(=S)Nc1ccc2oc(=O)ccc2c1)c1ccco1	22*	-19	x	x	x	0.0059	0.049*	0.044*	0.03*	0.046*	0.029*
C=CCNC(=O)C1CCN(c2c([N+](=O)[O-])cc(C(F)(F)F)cc2[N+](=O)[O-])CC1	x	-35	x	12	-6	0.011	0.0065	0.029	0.0077	0.03	u
Cc1ccc(C)c(Cn2nnc3c(=O)[nH]c(C(=O)NCc4ccco4)nc32)c1	-5.7*	-14	-0.066	-7	-6	0.005	0.005	0.023*	0.0062*	0.014*	u
Cn1c(=O)n(Cc2ccccc2Br)c2ccccc21	-0.66	-2	0.8	-1	0	x	x	x	x	x	x
COc1ccc(C2CC(=O)N3C(=C2C#N)SCC3(O)c2ccccc2)cc1 (configuration not stated)	-0.45	8	x	4	49	x	x	x	x	x	x
CCn1c(SCC(N)=O)nnc1-c1ccc2c(c1)OCO2	-0.11	8	0.43	-8	-5	x	x	x	x	x	x
CN=c1c([N+](=O)[O-])nn(-c2ccc3c(c2)OCCO3)n1O	0.82	2	0.0057	-6	43	x	x	x	x	x	x
Cc1nc2ccc3nc(NC(=O)C4COc5ccccc5O4)sc3c2s1 (configuration not stated)	5.7*	-45	x	22	11	0.0066	0.013*	0.031	0.011*	u	0.014*
CC(=O)Nc1sc(-c2ccc(Cl)cc2)nc1-c1ccccc1	7.3*	-2	-0.34	x	x	0.019*	0.055*	0.033	0.0092*	0.024	0.01
